For 19 molecules, Euclidean distance results are on record in the supplement of paper PMC10127200.

SMILES strings stand for the structures. Structures can show the parent of a compound that is named as a salt.

Assay in all cases: Euclidean distance of Cell Painting phenotypic profile (signed KS, 77 features) to DMSO centroid (dimensionless distance); 5 or 10 uM (library dependent); higher = stronger phenotypic change vs DMSO (phenoactivity)
Details in all cases: 48 h

In one test the test system is 786-O. The method, boiled down: (§1)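 Library compounds were applied at 10 or 5 uM, depending on the library, with 0.1% DMSO final, for 48 h to five cancer lines and a healthy fibroblast line. After staining, cells were imaged confocally at 20X across 9 fields per well, and Harmony extracted 77 features, each scored as a signed Kolmogorov-Smirnov statistic against vehicle wells on the same plate. Phenoactivity is the Euclidean distance between each profile and the median vehicle profile, with profiles first plate-position corrected, correlation-weighted and averaged over replicates at the top dose.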

The next test relates to A549. The method, boiled down: as §1
A further test relates to DU145. The procedure, abridged: as §1
In the next test the test system is FB. The method, boiled down:
as §1

The test system of another test is HEPG2. The method, boiled down:
as §1

Another test relates to OVCAR4. The procedure, abridged: as §1

`COc1cc(/C=C/C(=O)O)ccc1O` [Ferulic Acid]: the Euclidean distance stood at 0.857 with 786-O; 0.966 in the test with A549; 0.806 in the test with DU145; 0.925 in the test on FB; 0.541 with HEPG2; 1.73 in the test with OVCAR4.
With `CC(CNC(=O)c1cccnc1)NC(=O)c1cccnc1` (centres undefined) [Nicaraven], the Euclidean distance in the test with 786-O came to 1.31; with A549 it was 0.748; in the test on DU145, 1; in the test on FB, 1; in the test with HEPG2 it was 2.29; with OVCAR4, 1.91.
Turning to `CN(C)C1CCN(C(=O)c2ccc(NC(=O)Nc3ccc(-c4nc(N5CCOCC5)nc(N5CCOCC5)n4)cc3)cc2)CC1`, the Euclidean distance with 786-O came out at 3.29; with A549, 3.49; in the test on DU145, 1.98; in the test on FB it was 4.95; in the test with HEPG2 it was 2.04; in the test on OVCAR4, 3.62.
Regarding `O=S(=O)(O)CCS` [Mesna], the Euclidean distance with 786-O is 0.758; in the test with A549 it was 0.755; in the test on DU145 it was 0.968; in the test on FB it was 0.772; in the test with HEPG2, 2.1; in the test with OVCAR4 it was 1.22.
Regarding `Cn1cc(C(=O)[C@@H]2CCc3[nH]cnc3C2)c2ccccc21` [Ramosetron Hydrochloride], the Euclidean distance in the test on 786-O came out at 1.07; in the test with A549 it was 0.965; in the test with DU145, 0.791; with FB, 1.34; in the test on HEPG2, 0.731; in the test on OVCAR4, 1.41.
As to `CN1C(=O)OC(C)(C)C1=O` [Trimethadione], the Euclidean distance came to 0.978 in the test with 786-O; 1.26 with A549; 0.732 in the test with DU145; 0.717 with FB; 0.658 in the test with HEPG2; 0.721 in the test with OVCAR4.
For `O=C(NS(=O)(=O)c1ccc(Br)s1)c1ccc(Cl)cc1Cl` [Tasisulam], the Euclidean distance in the test with 786-O was 1.38; in the test with A549, 0.993; in the test with DU145, 1.21; in the test with FB, 0.939; in the test on HEPG2, 1.22; in the test with OVCAR4 it was 1.66.
As to `CC(NCCC(c1ccccc1)c1ccccc1)c1ccccc1` (centres undefined) [Fendiline hydrochloride], the Euclidean distance in the test on 786-O was found to be 1.96; in the test on A549, 2.16; with DU145, 1.45; in the test with FB, 1.24; in the test on HEPG2, 2.42; with OVCAR4 it was 1.41.
On to `Cc1ccc(NC(=O)c2cccc(N(C)C)c2)cc1NC(=O)c1ccc(O)cc1`, for which the Euclidean distance in the test with 786-O came to 2.67; in the test on A549, 2.66; in the test on DU145, 2.38; in the test on FB it was 2.03; with HEPG2, 1.55; in the test with OVCAR4, 2.26.
Regarding `Cc1ccc(S(=O)(=O)NC(=O)NN2CC3CCCC3C2)cc1` (centres undefined) [Gliclazide], the Euclidean distance came to 1.36 in the test with 786-O; 0.771 with A549; 1.24 in the test with DU145; 1.14 in the test on FB; 1.07 with HEPG2; 1.65 with OVCAR4.
As to `O=C(Nc1cccc(C(F)(F)F)c1)Nc1cc(S(=O)(=O)NC2CC2)ccc1-c1ccsc1`, the Euclidean distance in the test with 786-O was 0.684; with A549, 1.29; in the test with DU145, 1.11; in the test with FB it was 1.51; with HEPG2, 2.45; in the test with OVCAR4, 1.01.
As for `CCC1=C[C@@H]2CN(C1)Cc1c([nH]c3ccccc13)[C@@](C(=O)OC)(c1cc3c(cc1OC)N(C)[C@H]1[C@@](O)(C(=O)OC)[C@H](OC(C)=O)[C@]4(CC)C=CCN5CC[C@]31[C@@H]54)C2` [Vinorelbine Tartrate], the Euclidean distance with 786-O worked out at 3.19; in the test on A549 it was 3.7; in the test on DU145 it was 4.27; in the test on FB, 3.46; in the test on HEPG2 it was 2.97; in the test on OVCAR4 it was 3.03.
For the molecule `COc1cc2ncnc(Nc3ccc(O)c(Br)c3)c2cc1OC`, the Euclidean distance stood at 1.36 in the test on 786-O; 1.35 in the test with A549; 1.92 in the test with DU145; 1.7 with FB; 1.64 in the test with HEPG2; 0.933 in the test on OVCAR4.
Take `C[S+]([O-])c1ccc(-c2nc(-c3ccc(F)cc3)c(-c3ccncc3)[nH]2)cc1` (centres undefined): the Euclidean distance worked out at 1.84 in the test on 786-O; 0.978 in the test on A549; 1.1 with DU145; 1.03 with FB; 2.4 in the test with HEPG2; 1.33 in the test on OVCAR4.
For `C[C@H]1[C@H](C)CC[C@]2(C(=O)O)CC[C@]3(C)C(=CC[C@@H]4[C@@]5(C)C[C@@H](O)[C@H](O)[C@@](C)(CO)[C@@H]5[C@H](O)C[C@]43C)[C@H]12` [Madecassic acid], the Euclidean distance in the test with 786-O came to 0.661; in the test with A549, 0.291; with DU145, 0.775; with FB it was 0.741; in the test with HEPG2, 0.461; with OVCAR4, 0.968.
As to `N[C@@H](Cc1cc(I)c(Oc2ccc(O)c(I)c2)c(I)c1)C(=O)O` [Liothyronine Sodium], the Euclidean distance worked out at 0.896 in the test on 786-O; 0.796 in the test on A549; 0.838 with DU145; 1.56 in the test on FB; 1.41 in the test on HEPG2; 0.927 with OVCAR4.
As for `COc1ccccc1N1CCN(CCN2C(=O)CC3(CCCC3)CC2=O)CC1`, the Euclidean distance in the test on 786-O was 1.45; with A549 it was 1.72; in the test on DU145, 1.3; in the test with FB it was 1.24; in the test with HEPG2, 1.77; in the test with OVCAR4, 1.54.
Take `CS(=O)(=O)Nc1cc2occ(NC=O)c(=O)c2cc1Oc1ccccc1` [Iguratimod]: the Euclidean distance in the test on 786-O amounted to 0.942; in the test with A549, 0.587; in the test with DU145, 2.23; in the test with FB it was 1.05; in the test with HEPG2 it was 0.878; with OVCAR4, 0.85.
Take `COc1ccccc1OCC(O)CO` (centres undefined) [Guaifenesin]: the Euclidean distance came to 1.05 with 786-O; 0.957 in the test on A549; 1.4 with DU145; 1.24 with FB; 1.99 in the test on HEPG2; 1.31 in the test with OVCAR4.
